# Compounds with a hit are over-represented: about 2.4% of the library has one in this group of screens.
# TMEM16A act: activates or potentiates the mouse TMEM16A chloride channel | AID 623877 | B-score at 10 µM | HEK293 TMEM16A/YFP-H148Q/I152L, iodide quench fluorescence; stronger effect = lower value | Q8BHY3 | 340,000 tested, 0.3% active;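 active = fluorescence-ratio B-score plate-corrected deviation score at least 3 library SD below zero, with starting fluorescence score within 5 deviations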;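 note: channel opened by trigger with iodide after compound preincubation; score built on the fluorescence ratio of max minus min over baseline; more negative score means more quench and so TMEM16A activation or potentiation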
# ANO1 block: inhibitors of mouse TMEM16A calcium-activated chloride channel. 310,000 tested, 1.2% active. HEK293 TMEM16A/YFP iodide influx fluorescence, ionomycin. normalized B-score (activity score, 25-100; higher = stronger inhibition) at 10 µM;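 active = ratio plate-corrected score three or more library SD toward inhibition, starting fluorescence score within five deviations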;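 note: score derived from kinetic fluorescence span divided by baseline fluorescence per well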
# CHT allo act: allosteric activators of human choline transporter CHT. CHT-expressing cells, membrane potential dye, choline EC20; stronger effect = higher value; LV-AA mutant CHT in HEK293 cells. Q9GZV3. B-score at 10 µM. 310,000 tested, 0.49% active;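 active = initial fluorescence not abnormally high and integrated response B-score, plate-corrected, over 3 SD above library mean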
# CHT block: inhibitors of human choline transporter CHT | Q9GZV3 | CHT-expressing cells, membrane potential dye, choline response; stronger effect = lower value | B-score at 10 µM | 310,000 tested, 0.86% active | AID 488975;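 active = B-score over 3 SD under the library average, and starting fluorescence ratio not unusually high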;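 note: choline stimulus applied at its EC90 after an EC20 pre-addition; B-score computed on integrated fluorescence ratio after choline addition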
# CHT act confirm: human CHT activation, confirmatory screen | shares compounds with CHT allo act | CHT-expressing cells, membrane potential dye fluorescence (FDSS); % of choline EC20–EC90 response window; HEK293 expressing CHT LV-AA mutant; choline added at its EC20 | activation, % at 10 µM | 2,500 tested, 91% active | AID 504833;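 active = primary screen active, with duplicate mean activation above negative control mean plus 3 SD, cut at about 11% in these data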
# HEK293 MP dye: counter-screen for CHT activators: effect in parental HEK293 cells | shares compounds with CHT allo act | membrane potential dye fluorescence (FDSS); measured after EC20 choline addition | ratio readout change at 10 µM, hits read low | 2,500 tested, 62% active;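 active = duplicate-averaged ratio beyond 3 SD from buffer wells, up or down, though filed actives are nearly all decreases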
# The depositor's hits bear a star; i = inactive; nt = no result shown.
SMILES,TMEM16A act,ANO1 block,CHT allo act,CHT block,CHT act confirm,HEK293 MP dye
CCOc1ccc2nc(SCC#N)c(C#N)cc2c1,i,i,i,i,nt,nt
Clc1ccc(COn2c(-c3ccccc3)nc3ccccc32)cc1,i,i,6.45*,i,25.6*,i
CCN1C(=NCCOC)N[C@@H](c2cccc(C(F)(F)F)c2)C(C(=O)OC)=C1C,i,nt,nt,nt,nt,nt
CC[n+]1c(/C=C/N(C)c2ccccc2)oc2ccc(F)cc21,i,i,i,i,29.9*,-39.2*
COC(=O)c1ccccc1NC(=O)CN1CCc2ccccc2C1,i,i,i,i,nt,nt
CCCCCCCCCn1c2c(c(=N)c3c1CCC3)CCC2,i,100*,10.9*,i,81.8*,-61.3*
C=CCn1c(-c2ccc(Cl)cc2)cnc1SC(C)C(=O)NC(N)=O (configuration not stated),i,i,i,i,nt,nt
O=C(Nc1cc(C(=O)N2CCCC2)ccc1N1CCCC1)C1CC1,i,i,i,i,nt,nt
CCCCCCn1c2c(c(=N)c3c1CCC3)CCC2,i,i,8.16*,i,72.1*,-43.8*
O=C(Nc1nc(-c2cccs2)cs1)c1ccc(Cl)cc1,i,i,i,i,nt,nt
CCCCN(C(=O)c1ccc(S(=O)(=O)N(C)C)cc1)c1ccccc1,i,i,i,i,nt,nt
COC(=O)c1cc(C(=O)N2CCN(c3ccccc3OC)CC2)cc([N+](=O)[O-])c1,i,i,6.77*,i,13.0*,i
CCOC(=O)C1=C(c2ccccc2)NC(=O)NC1c1ccc(O)c(Cl)c1 (configuration not stated),-10.6*,i,29.6*,i,197.9*,i
CCCCN(CC)CCNC(=O)CCC(=O)Nc1ccc2nc(N3CCN(C)CC3)cc(C)c2c1,i,i,i,i,41.6*,i
COC(=O)c1ccccc1NC(=O)CN1CCN(C23CC4CC(CC(C4)C2)C3)CC1,i,i,6.87*,i,30.3*,i
c1ccc(-c2csc(Nc3cccnc3)n2)nc1,i,i,i,i,50.1*,-55.3*
O=C(COc1ccc([N+](=O)[O-])cc1)N(Cc1ccccc1)Cc1ccccc1,i,i,i,i,24.1*,i
CCOC(=O)C(CCCCCOc1ccccc1[N+](=O)[O-])C(=O)OCC,i,i,i,i,nt,nt
CCOCCCn1c(=NC(C)=O)c(C#N)cc2c(=O)n3cccc(C)c3nc21,i,i,i,i,43.4*,-62.2*
O=c1c2ccccc2nc2n1C(CSCc1ccc(Cl)cc1)CS2 (configuration not stated),i,i,8.22*,i,11.3*,i
S=C(NCCCN1CCOCC1)Nc1ccc(N2CCOCC2)cc1,i,i,i,i,nt,nt
Cc1ccc2cccc(OCc3nnc(SCC(=O)O)n3C)c2n1,i,i,i,i,50.7*,-53.2*
CC(C)OC(=O)Cn1c(=O)oc2ccccc21,i,i,i,i,nt,nt
CN(C)CCCOc1nc2c(c(=O)n(C)c(=O)n2C)n1C,i,i,9.15*,i,48.7*,-55.1*
Cn1c(=O)cc(SCC(=O)NCCCN2CCOCC2)c2ccc(Cl)cc21,i,i,i,i,nt,nt
SMILES,TMEM16A act,ANO1 block,CHT allo act,CHT block,CHT act confirm,HEK293 MP dye
CC(C)(C)C(=O)Nc1cc(C(F)(F)F)ccc1N1CCOCC1,i,i,i,i,nt,nt
C#CCSc1nnnn1-c1ccc(OCC)cc1,i,i,i,i,nt,nt
Cc1cc(C)c(S(=O)(=O)N2CCCCC2CCNC(=O)C(=O)NCC2CCCO2)c(C)c1 (configuration not stated),i,i,i,i,nt,nt
CC(C)(C)N(Cc1ccccc1)C(=O)COC(=O)c1ccc([N+](=O)[O-])o1,i,nt,nt,nt,nt,nt
Cc1cc(C)c2c(n1)nn1c(NCCN3CCOCC3)cc(C)nc21,i,i,6.88*,i,50.0*,-72.8*
COc1cccc(CN2CCC(N(CCc3ccccc3)Cc3ccccc3)CC2)c1OC,i,i,10*,i,33.9*,i
Cc1ccc(S(=O)(=O)N2CCN(c3ncnc4sccc34)CC2)cc1C,i,nt,nt,nt,nt,nt
O=C(CNc1cccc(F)c1)Nc1cccc(S(=O)(=O)N2CCCCC2)c1,i,nt,nt,nt,nt,nt
Cc1cc(N)c2ccccc2n1,i,i,8.05*,i,64.5*,-54.9*
COc1ccc(C(=O)C[n+]2ccc3ccccc3c2C)cc1,i,i,i,i,47.9*,-31.8*
Fc1ccc(C(c2nnnn2C2CCCC2)N(Cc2ccco2)CC2CCCO2)cc1 (configuration not stated),i,i,8.63*,i,45.5*,i
CCOC(=O)c1c(NC(=S)Nc2cccnc2)sc(C)c1C,i,i,i,i,nt,nt
O=C(O)c1ccc(Nc2ccc([N+](=O)[O-])c3nonc23)cc1,i,i,i,i,nt,nt
C=CCN1C(c2ccc(Br)cc2)=CS/C1=C(\C#N)c1nnc(N2CCOCC2)n1-c1ccccc1,i,nt,nt,nt,nt,nt
CCOC(=O)c1ccccc1NC(=O)c1ccc2c(SCC(=O)O)c3c(nc2c1)CCCC3,i,i,i,i,nt,nt
CC(CCc1ccccc1)NC(=O)/C=C/c1ccc(Cl)cc1 (configuration not stated),i,i,i,i,5.8,i
O=[N+]([O-])c1ccc(C2=CSC3=NCCN23)cc1,i,i,7.39*,i,43.4*,-60.8*
CN(C)c1ccc(Nc2nc(N)c3ccccc3n2)cc1,i,i,7.44*,i,48.6*,-75.2*
Cc1cccc(-c2nc(CN3CCCC(C(=O)NC4CCC(C)CC4)C3)c(C)o2)c1 (configuration not stated),i,i,i,i,nt,nt
CCOC(=O)C1(Cc2ccccc2)CCN(CC2CC=CCC2)CC1 (configuration not stated),i,i,i,i,2.4,i
CCN1/C(=C/c2ccc3cccc(C)c3[n+]2CC)Sc2ccccc21,i,i,i,i,11.8*,i
Cc1cc(N2CCN(S(=O)(=O)c3ccccc3)CC2)c2ccccc2n1,i,i,10.1*,i,53.3*,-72.7*
N=c1c2c3c(sc2ncn1CCN1CCOCC1)CCCCC3,i,i,i,i,68.6*,-32.3*
Cc1nn(S(=O)(=O)c2ccccc2)c(C)c1Sc1ccc([N+](=O)[O-])cc1,i,25*,8.01*,i,29.0*,i

# High-throughput results deposited in PubChem BioAssay by Johns Hopkins Ion Channel Center.
